Compounds with a hit are over-represented: about 7.4% of the library has one in this group of screens.
Rab9 prom act: activators of Rab9 promoter | Huh7 Rab9 promoter-luciferase reporter, luminescence, 24 h | actives 2.8% (n = 320,000) | Potency, µM (highest dose often 9.22 µM), for the others: top-dose activation, negative = inhibition, hits mostly activators; note: % of control where 0% means no effect; nearly all actives have a fitted effect of over 60% in size
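Using Huh7 cells stably transfected with Rab9 promoter–luciferase, compounds were incubated 24 h at 37 °C, 5% CO2; luciferase luminescence was read 10 min after reagent addition.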
SMN2 splice up: enhancers of SMN2 splice variant expression. HEK293 SMN2-luciferase splicing reporter, luminescence, 30-36 h. Potency, µM (series often up to 46.1 µM), for inactives: at the highest dose activity change, positive = activation, usual class: activators. actives 2.8% (n = 210,000); note: % of control where 0% means no effect; nearly all actives have a fitted effect of over 55% in size
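HEK293 cells carry an SMN2 minigene-luciferase reporter in which exon 7 inclusion puts luciferase in frame. Cells were seeded at 2000 cells/well, attached for 10-12 hours, then exposed to compounds for 30-36 hours at 37C before ONE-Glo luminescence.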
FLuc counter: inhibits or activates purified firefly luciferase, miR-21 counter-screen; P08659; purified FLuc, Km substrates, luminescence inhibition; Potency, µM (titrated, usually from 57.5 µM), for the others: at the highest dose activity change, negative = inhibition, most hits filed as inhibitors; actives 6.9% (n = 360,000); AID 588342;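 note: plate controls were vehicle for no effect and reference inhibitor for full effect; nearly all actives have a fitted effect of over 55% in size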
Target sequence (P08659 whole entry, looked up): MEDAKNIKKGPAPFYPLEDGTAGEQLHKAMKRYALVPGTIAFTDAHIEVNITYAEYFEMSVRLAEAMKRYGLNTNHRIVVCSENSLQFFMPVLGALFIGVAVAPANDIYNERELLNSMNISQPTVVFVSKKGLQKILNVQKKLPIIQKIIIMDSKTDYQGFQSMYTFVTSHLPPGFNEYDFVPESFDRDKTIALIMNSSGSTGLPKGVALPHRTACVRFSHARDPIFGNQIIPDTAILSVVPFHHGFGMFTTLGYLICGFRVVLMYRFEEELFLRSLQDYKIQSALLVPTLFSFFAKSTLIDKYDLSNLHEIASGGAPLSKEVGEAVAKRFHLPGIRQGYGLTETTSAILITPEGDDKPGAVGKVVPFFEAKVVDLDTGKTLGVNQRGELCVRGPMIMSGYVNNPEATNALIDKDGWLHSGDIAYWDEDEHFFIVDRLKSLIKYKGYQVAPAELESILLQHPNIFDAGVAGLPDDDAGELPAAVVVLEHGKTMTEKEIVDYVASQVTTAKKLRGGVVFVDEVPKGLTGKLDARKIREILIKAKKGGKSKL
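Purified P. pyralis luciferase (10nM final) with 10uM D-luciferin and 10uM ATP (Km levels) in 50mM Tris acetate pH 7.5, 10mM Mg acetate, 0.01% Tween-20, 0.05% BSA; qHTS 6-point titration, ~60 µM downward; luminescence read.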
ELG1 genotox: genotoxicity induction in ELG1-luciferase HEK293T cells; Potency, µM (series often up to 46 µM), inactives show top-dose activity change, positive = activation, most hits filed as activators; HEK293T ELG1-luciferase reporter, luminescence, 16 h; actives 1.3% (n = 330,000); note: % of control where 0% means no effect; nearly all actives have a fitted effect of over 60% in size
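Genotoxic stress is detected as increased luminescence from luciferase-tagged ELG1 in HEK293T cells, measured with ONE-Glo after a 16 hr treatment at 37 °C.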
KinaseGlo FLuc: counter-screen: inhibitors of Kinase-Glo firefly luciferase. actives 0.28% (n = 200,000). AID 1379. Potency, µM (titrated, usually from 38.3 µM), without a hit: at the top dose activity change, negative = inhibition, actives largely listed as inhibitors. Kinase-Glo luciferase, ATP luminescence, 8 min. Q27757; note: % is set by controls: 0 for no effect and ±100 for the full control effect; nearly all actives have a fitted effect of over 60% in size
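Luminescence was the read-out, taken after 8-minute incubation at ambient temperature. Luciferase turned over luciferin with 10 uM ATP in imidazole pH 7.2 buffer containing KCl, MgCl2, Tween 20 and BSA.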
NPC1 prom act: activates the NPC1 promoter; Huh7 NPC1 promoter luciferase reporter, 24 h; Potency, µM (highest dose often 9.22 µM), for the others: top-dose activation, usual class: activators; actives 2.4% (n = 320,000); note: % of control where 0% means no effect; nearly all actives have a fitted effect of over 60% in size
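Readout is luciferase luminescence, reflecting NPC1 promoter activation in stably transfected Huh7 cells after 24 h compound exposure at 37 °C in reduced-serum medium with 10% FBS.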
* = called active by the depositor; [ ] = another dose, or the depositor's remark. Calls come from the whole dose curve; as a rule, active = well fitted curve in the direction sought with a large enough effect; inconclusive = small, poorly fitted or top-dose-only effect, or another doubt; inactive = no such curve, though single readings can be large; an effect the other way counts as inactive or inconclusive. Potency is the fitted concentration of half-maximal effect.

Results for CCOC(=O)c1cc(C)n(CC2CCC(C(=O)Nc3cc(OC)cc(OC)c3)CC2)c1C (stereo not given) ?
FLuc counter: -1%

Results for O=C(NCCCNC(=O)c1ccco1)c1ccc(Cl)cc1 ?
Rab9 prom act: -3%; FLuc counter: -13%; ELG1 genotox: inconclusive; NPC1 prom act: 1%

How did Cc1cc(C)c(NC(=O)CSC2=Nc3ccccc3C3=NC(CC(=O)NCc4cccs4)C(=O)N23)c(C)c1 (stereo not given) do in these assays?
SMN2 splice up: -7%; FLuc counter: -6%

How did Cc1ccc(-c2noc(-c3cc4ccccc4oc3=O)n2)cc1 do in these assays?
Rab9 prom act: 21%; SMN2 splice up: -7%; FLuc counter: 6µM*; ELG1 genotox: inconclusive; KinaseGlo FLuc: -1%; NPC1 prom act: 25%

Results for CCOC(=O)c1c(C)oc2ccc(O)c(CN(C)C)c12 ?
Rab9 prom act: -1%; SMN2 splice up: -5%; FLuc counter: -3%; ELG1 genotox: -19%; KinaseGlo FLuc: -2%; NPC1 prom act: -5%

How did CCNC(=O)c1ccc(NC(=O)CC2SC(N3CCCCC3)=NC2=O)cc1 (stereo not given) do in these assays?
Rab9 prom act: -2%; FLuc counter: -3%; ELG1 genotox: 0%; NPC1 prom act: 0%

Results for Cc1ccc(NC(=O)Nc2cnc3ccccc3c2)cc1 ?
Rab9 prom act: 1.3µM*; SMN2 splice up: 13µM*; FLuc counter: inconclusive; ELG1 genotox: inconclusive; KinaseGlo FLuc: 0%; NPC1 prom act: 2.2µM*

What do the screens show for `O=C(COc1ccc([N+](=O)[O-])cc1)Nc1cccnc1`?
Rab9 prom act: 2%; FLuc counter: -11%; ELG1 genotox: -2%; KinaseGlo FLuc: -1%; NPC1 prom act: -1%

What do the screens show for `O=[N+]([O-])c1cccc(S(=O)(=O)Nc2cccc(-c3ccc(N4CCOCC4)nn3)c2)c1`?
Rab9 prom act: inconclusive; FLuc counter: 2.1µM*; ELG1 genotox: inconclusive; NPC1 prom act: 25%

What do the screens show for `CCOc1cc(/C=N/Nc2nnc(C)n2N)ccc1O`?
Rab9 prom act: 0%; FLuc counter: 3%; ELG1 genotox: -4%; NPC1 prom act: 0%

How did O=C(c1cccs1)N(CCN1CCCCC1)CC1CCCN(C2CCCC2)C1 (stereo not given) do in these assays?
Rab9 prom act: inconclusive; FLuc counter: 17µM*; ELG1 genotox: 18%; NPC1 prom act: 23%

Results for O=C(Nc1ccc2c(c1)OCCO2)c1cccc(Cl)c1Cl ?
Rab9 prom act: 1.6µM*; FLuc counter: 7.6µM*; ELG1 genotox: 2.6µM*; NPC1 prom act: 3.5µM*

Results for COc1ccc(NC(=O)CC2C(=O)N(c3ccccc3)C(=O)N2Cc2cccnc2)cc1 (stereo not given) ?
FLuc counter: -3%

Results for Cc1ccc(NC(=O)CCC(=O)N/N=C/c2ccc(O)cc2)cc1 ?
Rab9 prom act: 2%; FLuc counter: -15%; ELG1 genotox: 2%; NPC1 prom act: -1%

What do the screens show for `C/C(=C\C(=O)c1ccc(C)o1)Nc1ccc2c(c1)OCO2`?
Rab9 prom act: 2.2µM*; SMN2 splice up: 27%; FLuc counter: 4.8µM*; ELG1 genotox: inconclusive; KinaseGlo FLuc: -4%; NPC1 prom act: 2.8µM*

What do the screens show for `CCC1CN(C(=O)N2CCC(C(=O)NCc3ccc(N(C)C)cc3)CC2)c2ccccc2O1` (stereo not given)?
FLuc counter: -2%

What do the screens show for `COc1ccc(CNC(=O)c2cc(-c3ccc(OC)cc3)on2)cc1`?
SMN2 splice up: -10%; FLuc counter: 5%

What do the screens show for `NC(Cc1cnc[nH]1)C(=O)Nc1ccc2ccccc2c1` (stereo not given)?
SMN2 splice up: 13µM*; KinaseGlo FLuc: 0%

Results for Cc1ccc(C(=O)NCCc2csc(-c3cccc(F)c3)n2)cc1C ?
FLuc counter: 19µM*

How did Oc1c(Br)cc(Br)c(/C=N/n2c(-c3ccccc3)n[nH]c2=S)c1Br do in these assays?
Rab9 prom act: -3%; FLuc counter: -27%; ELG1 genotox: -3%; NPC1 prom act: -2%

How did CC1C/C(=C/c2ccccn2)C(=O)/C(=C/c2ccccn2)C1 (stereo not given) do in these assays?
Rab9 prom act: -43%; SMN2 splice up: -76%; FLuc counter: -11%; ELG1 genotox: -17%; KinaseGlo FLuc: 0%; NPC1 prom act: -42%

How did COc1ccc(-c2nnc(SCC(=O)NC3CCCCC3)o2)cc1 do in these assays?
Rab9 prom act: 2%; FLuc counter: inconclusive; ELG1 genotox: 5%; NPC1 prom act: -6%

What do the screens show for `Cc1cc(C)nc(N(C#N)CC(=O)c2ccccc2)n1`?
Rab9 prom act: -1%; FLuc counter: 21µM*; ELG1 genotox: -2%; KinaseGlo FLuc: -23%; NPC1 prom act: 1%

What do the screens show for `CCCSc1nc2c([nH]c3ccccc32)c(=O)n1C`?
FLuc counter: 0%

Results for O=C(Nc1ccc(C(=O)O)cc1)/C(=C\C=C\c1ccccc1)NC(=O)c1ccccc1Cl ?
Rab9 prom act: 0%; FLuc counter: 6%; ELG1 genotox: 4%; NPC1 prom act: 3%

How did CSc1ccccc1NC(=O)c1ccc(N2CCCC2=O)cc1 do in these assays?
Rab9 prom act: inconclusive; FLuc counter: 15µM*; ELG1 genotox: inconclusive; NPC1 prom act: inconclusive

How did CCOC(=O)N1CCN(C(=O)c2cc(-c3ccncc3)nc3ccccc23)CC1 do in these assays?
Rab9 prom act: -14%; FLuc counter: 2%; ELG1 genotox: 0%; NPC1 prom act: -19%

What do the screens show for `COc1ccc(/C=C/C(=O)c2ccc(O)cc2)cc1COc1ccc(F)cc1`?
Rab9 prom act: 2%; FLuc counter: 15µM*; ELG1 genotox: -1%; NPC1 prom act: -2%

How did Cc1ccc(C(=O)COC(=O)c2n[nH]c(=O)c3ccccc23)cc1 do in these assays?
Rab9 prom act: 2%; SMN2 splice up: 5%; FLuc counter: 6µM*; ELG1 genotox: 0%; KinaseGlo FLuc: -4%; NPC1 prom act: -3%

Results for CC(=O)c1c(C)nn(-c2ccccc2)c1C ?
Rab9 prom act: -6%; FLuc counter: 2%; ELG1 genotox: 0%; NPC1 prom act: -1%

Results for C/C(=N\Nc1ccc(F)cc1F)c1cccs1 ?
Rab9 prom act: 23%; SMN2 splice up: -3%; FLuc counter: 19µM*; ELG1 genotox: inconclusive; KinaseGlo FLuc: 2%; NPC1 prom act: 6%

Results for c1cc2c3c(cccc3c1)C(N1CCCCCC1)=N2 ?
Rab9 prom act: -6%; SMN2 splice up: -20%; FLuc counter: 1%; ELG1 genotox: 2%; KinaseGlo FLuc: -6%; NPC1 prom act: 22%

Screening data from PubChem.
